D2 ag-1: D2 dopamine receptor (human) agonism | P14416 | HEK293 T-REx D2 cells, calcium flux agonist mode | activation, % at 2 µM | 340,000 tested, 0.53% active;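 active means activation over 3 SD above normal in the single-dose calcium agonist read, cut at about 30% in these data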; further: 0% is about no effect
Target sequence (P14416 whole entry, looked up): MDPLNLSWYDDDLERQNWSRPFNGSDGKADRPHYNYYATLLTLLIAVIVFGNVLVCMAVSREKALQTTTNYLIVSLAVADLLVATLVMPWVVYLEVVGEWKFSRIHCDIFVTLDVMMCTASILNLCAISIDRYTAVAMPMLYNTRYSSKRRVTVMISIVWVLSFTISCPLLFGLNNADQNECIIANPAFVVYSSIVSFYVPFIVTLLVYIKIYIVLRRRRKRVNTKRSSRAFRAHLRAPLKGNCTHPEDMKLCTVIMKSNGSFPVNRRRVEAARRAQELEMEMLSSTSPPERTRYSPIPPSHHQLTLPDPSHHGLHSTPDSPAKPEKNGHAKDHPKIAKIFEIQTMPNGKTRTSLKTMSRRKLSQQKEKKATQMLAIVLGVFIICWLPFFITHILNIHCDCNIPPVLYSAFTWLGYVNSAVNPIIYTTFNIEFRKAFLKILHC
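Calcium-flux readout, 1 cycle/sec over 180 s following compound pin transfer, in inducible HEK293 Trex D2 cells (force-coupled); dopamine controls included. Positive calcium responses during this window marked compounds as potential agonists.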
D2 PAM-1: potentiates the human D2 dopamine receptor allosterically; P14416; DiscoveRx D2 beta-arrestin cells, luminescence, 90 min; 100% = 57 uM dopamine signal; potentiation, % (concentration not given with the values); 360,000 tested, 0.23% active; in the data active means potentiation above about 50%; inconclusive means mostly about 30% to 49%
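PathHunter D2 cells, attached overnight at 37 deg C, received compound in DMSO plus dopamine at EC20 (50 nM final) for 90 min at 37 deg C. Beta-arrestin recruitment was read as luminescence after 1 h with detection reagent at ambient temperature.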
D2 ag-2: agonists of human D2 dopamine receptor (beta-arrestin) | activation, % (concentration not given with the values) | DiscoveRx PathHunter D2 beta-arrestin, luminescence, 90 min; 100% = 57 uM dopamine signal | AID 624465 | P14416 | 360,000 tested, 0.084% active; in the data active means activation above about 40%; inconclusive means between about 15% and that limit
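Agonist mode: compounds alone added to overnight-plated D2 PathHunter cells for 90 min at 37 C, with 57 uM final dopamine (EC100) defining full response. Beta-arrestin recruitment detected by chemiluminescent reagent, read after 1 h at ambient temperature.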
D2 antagonist: antagonizes the human D2 dopamine receptor; P14416; AID 485344; inhibition, % at 10 µM; 340,000 tested, 2% active; HEK293 TREx D2 cells, calcium flux, dopamine EC80; in the data active means inhibition above about 30%; inactive means below that, where a call was filed; further: 0% is about no effect
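HEK293 T-REx D2 cells, tet-induced, calcium dye no-wash. Cpd pintool add, 180 s kinetic, then EC80 DA, 180 s kinetic. Ca flux read.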
D2 PAM-2: positive allosteric modulators of human D2 dopamine receptor; P14416; HEK293 T-REx D2, calcium flux, EC20 dopamine potentiation; potentiation, % at 10 µM; 340,000 tested, 0.34% active; AID 485347;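 active means potentiation over 3 SD above the plate norm, cut at about 30% in these data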; further: 0% is about no effect
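Primary screen. Calcium kinetics in induced HEK293 T-REx D2 cells: compound pre-addition 180 s, EC20 dopamine, 180 s more.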
Starred values were filed as active, the others as inactive; ? = inconclusive; / = not tested or not shown. This is a sample that favours compounds with a hit; in the whole collection about 2.4% have one here.

SMILES	D2 ag-1	D2 PAM-1	D2 ag-2	D2 antagonist	D2 PAM-2
O=C(Nc1nc2c(s1)CN(Cc1ccccc1)CC2)c1cccc(S(=O)(=O)N2CCc3ccccc32)c1	8.9	-3.9	0.9	40.8*	-20.0
CCN1C(=O)c2cccc3c(S(=O)(=O)N(C(C)=O)c4ccc(OC(C)=O)cc4)ccc1c23	/	16.3	8.8	/	/
CCOC(=O)CCNCC1COc2ccccc2O1 (stereo not given)	17.2	-29.3	-1.9	0.8	-19.9
Cc1cccc(N2CCN(c3ccc4cc(S(=O)(=O)N5CCCCC5)ccc4n3)CC2)c1C	0.2	-5.0	-10.0	-7.3	11.2
Cc1ccc(Cl)cc1NC(=O)CN1C(=O)NC(C)(C2CC2)C1=O (stereo not given)	/	-1.6	0.8	/	/
CC(C)N1CCN(Cc2ccccc2-c2ccco2)CC1CCO (stereo not given)	-1.5	-1.0	-1.5	-11.9	4.6
COc1cc(/C=C2\SC(=O)N(CC(=O)Nc3ccccc3F)C2=O)cc(Cl)c1O	41.4*	3.4	5.1	17.5	-5.9
O=C(NNC1CC(=O)N(c2ccc(Br)cc2)C1=O)c1ccco1 (stereo not given)	37.5*	-18.5	1.9	-2.5	-20.8
COCCSc1ccccc1C(=O)N1CCCC(C)C1 (stereo not given)	-0.1	-3.5	-3.0	3.1	8.1
CC(C)NC[C@H](O)c1ccc(O)c(O)c1	4.9	-5.2	-3.9	12.0	8.8
CCCCOc1ccc(CN(C)c2ncnc(N)n2)cc1	0.3	-2.7	-1.1	30.7*	-4.2
CCN(CC)CCOc1nnc(-c2ccc(C)cc2)c2ccccc12	-0.1	-12.3	-3.6	35.6*	6.1
COc1ccc(C(=O)OCc2ccccc2F)cc1S(=O)(=O)N1CCCC1	0.6	-4.4	0.6	6.5	-5.2
CCOC(=O)c1c(C)[nH]c(C)c1S(=O)(=O)N1CCC(C(=O)Nc2ccccc2CC)CC1	0.3	/	/	/	1.8
COc1ccc(COc2ccc(S(=O)(=O)N3CCCC3)cc2C(N)=O)cc1F	1.3	-10.7	-4.1	-13.8	30.4*
Cc1ccccc1CNC(=O)CN1C(=O)C2CCCCN2c2ccc(C(=O)N3CCCC3)cc21 (stereo not given)	-2.1	/	/	/	16.2
N#C/C(=C\c1c(N2CCOCC2)nc2ccccn2c1=O)C(=O)NC1CCS(=O)(=O)C1 (stereo not given)	-0.7	-8.5	-2.7	38.1*	12.1
COc1cc(Cl)c(C)cc1NC(=O)NC1COc2ccccc2C1 (stereo not given)	0.3	/	/	/	-23.4
CCOC(=O)C1CCCN(C(=O)c2cc(-c3ccc(F)cc3)nc3ccccc23)C1 (stereo not given)	0.3	-2.0	-1.1	47.3*	5.1
CCOC(=O)c1ccc(NC(=O)CSc2nnc(CNc3ccc(C)cc3)n2C)cc1	0.7	50.2*	-0.4	-9.1	-5.9
Cc1ccc(NC2=C(NCCO)C(=O)c3ccccc3C2=O)cc1	0.0	60.0*	7.5	-4.2	10.2
Cc1ccc(CNC(=O)c2cc3c(s2)CS(=O)(=O)C3)cc1	-0.6	-6.9	1.4	3.9	2.2
Clc1ccc(CN2CCC(c3ccccc3)CC2)cc1	-0.5	-54.5	0.7	84.7*	-25.9
CCc1ccc(NC(=O)CN2C(C(=O)OC)=C(c3ccccc3)c3ccccc3S2(=O)=O)cc1	-0.1	/	/	/	0.6
COc1cc2c(C)nc(C)c(C#N)c2cc1OC	0.9	-2.9	0.5	4.0	38.9*
SMILES	D2 ag-1	D2 PAM-1	D2 ag-2	D2 antagonist	D2 PAM-2
CC(Sc1nnnn1C1CC1)C(=O)N1CC(=O)Nc2ccccc21 (stereo not given)	-0.2	28.2	2.8	47.0*	-0.8
Clc1ccc(OCCN2CCCCC2)cc1Cl	0.4	-31.3	-2.0	102.9*	-26.0
CCOC(=O)c1[nH]c(C)c(C(=O)N2CCOCC2)c1C	1.1	-0.8	-0.4	3.3	3.1
CCC(=O)N1CCc2cc(S(=O)(=O)NCCC(=O)Nc3ccc(OC)c(Cl)c3)ccc21	0.0	/	/	/	-4.3
Cc1cc(C)nc(Nc2n[nH]c(Cc3ccccc3)n2)n1	44.8*	/	/	0.1	-2.4
CCOc1ccc(C(=O)N2CCC(c3ccncc3)CC2)cc1	-0.2	/	/	/	-12.7
Cc1ccccc1C(=O)NC(=S)Nc1ccccc1C(F)(F)F	1.4	0.4	-2.3	50.4*	6.8
COc1ccc(Cl)cc1NC(=S)N1CCN(c2ncccn2)CC1	12.4	-1.8	2.4	12.5	4.9
Cc1ccc(NC(=S)N2CCCC(c3nc4ccccc4[nH]3)C2)cc1 (stereo not given)	/	-11.4	2.4	/	/

High-throughput results from PubChem.
